Many of the other results were omitted from the sample, so hits are more common in it than they were.
HT1080 IDH1KD tx = kills HT-1080 cells with IDH1 knockdown; HT-1080 IDH1 knockdown viability, ATP luminescence, 48 h; Potency, µM (titrated, usually from 46.1 µM), inactives show top-dose activity, negative = toxicity, usual class: cytotoxic; hit rate 2% among 360,000; AID 686971;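 also: potency is read from the fitted curve at half-maximal effect; 0% = DMSO wells and -100% = cell-free medium wells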
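HT-1080-IDH1KD cells (IDH1 knocked down), 750/well in RPMI with 5% FBS, treated with compound 48 h at 37 degrees C. Viability by CellTiter-Glo luminescence, normalised to DMSO and no-cell wells; concentration-response curves classed.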
DT40 TDP1 no CPT = qHTS for Inhibitors of human tyrosyl-DNA phosphodiesterase 1 (TDP1): qHTS in cells in absence of CPT; DT40 Tdp1-/- hTDP1 cells, no CPT, ATP luminescence, 48 h; Potency, µM (highest dose often 46.2 µM), inactives show top-dose activity change, negative = growth inhibition, most hits filed as inhibitors; hit rate 15% among 420,000; also: potency is read from the fitted curve at half-maximal effect; nearly all actives have a fitted effect of over 55% in size
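Growth of hTDP1-complemented DT40 Tdp1-knockout cells is measured by ATP luminescence after at least 48 hr compound exposure at 37 °C, with DMSO substituting for the 20 nM CPT used in the parallel screen.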
DT40 TDP1 CPT = growth inhibition of DT40 Tdp1-/-;hTDP1 cells with camptothecin (screen for TDP1 inhibitors) | chicken DT40 Tdp1-/-;hTDP1 cells + 20 nM CPT, ATP luminescence, 48 h | hit rate 12% among 420,000 | Potency, µM (highest dose often 46.2 µM), without a hit: at the top dose activity change, negative = growth inhibition, most hits filed as inhibitors; also: potency is read from the fitted curve at half-maximal effect; nearly all actives have a fitted effect of over 55% in size
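Chicken DT40 Tdp1-/- cells stably complemented with human TDP1 were seeded at 400 cells/well in medium containing 20 nM camptothecin, exposed to pin-transferred compounds, and grown at 37 °C for at least 48 hr. Viability was read as ATP luminescence.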
12-LOX inh = blocks human arachidonate 12S-lipoxygenase | purified 12hLO, xylenol orange hydroperoxide absorbance | Potency, µM (titrated, usually from 108 µM), for inactives: top-dose activity change, negative = inhibition, hits mostly inhibitors | hit rate 1.1% among 580,000 | AID 1671190; also: potency is read from the fitted curve at half-maximal effect
Target sequence (P18054 whole entry, looked up): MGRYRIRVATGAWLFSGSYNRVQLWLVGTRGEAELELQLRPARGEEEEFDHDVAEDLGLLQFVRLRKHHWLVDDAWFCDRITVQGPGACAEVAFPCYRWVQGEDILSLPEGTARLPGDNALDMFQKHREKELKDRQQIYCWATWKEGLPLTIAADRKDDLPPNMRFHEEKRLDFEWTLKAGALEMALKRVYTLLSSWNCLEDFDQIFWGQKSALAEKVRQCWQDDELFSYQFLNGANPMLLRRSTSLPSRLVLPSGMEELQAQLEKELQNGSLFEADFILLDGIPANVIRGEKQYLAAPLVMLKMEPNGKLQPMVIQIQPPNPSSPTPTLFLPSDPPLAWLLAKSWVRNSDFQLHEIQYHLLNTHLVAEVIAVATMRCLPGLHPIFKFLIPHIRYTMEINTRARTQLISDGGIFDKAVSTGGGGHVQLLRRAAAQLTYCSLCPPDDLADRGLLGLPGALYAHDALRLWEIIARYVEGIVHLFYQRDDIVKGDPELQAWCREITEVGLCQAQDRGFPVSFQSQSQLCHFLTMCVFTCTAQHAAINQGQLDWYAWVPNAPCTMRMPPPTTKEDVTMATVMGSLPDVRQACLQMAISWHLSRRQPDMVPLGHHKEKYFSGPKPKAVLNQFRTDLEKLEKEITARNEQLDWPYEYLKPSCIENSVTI
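Hydroperoxide product was detected by ferrous iron/xylenol orange as the 573 to 405 nm absorbance ratio. Arachidonic acid at 40 uM (final) was turned over for 30 min at room temperature by 150 nM human 12hLO, pH 7.0 Hepes buffer, after 15 min compound preincubation.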
HT1080-NT tox = kills 2HG-producing HT-1080-NT fibrosarcoma cells; hit rate 1.6% among 360,000; Potency, µM (doses to about 46.1 µM), without a hit: top-dose activity, negative = less viability, hits mostly cytotoxic; HT-1080-NT fibrosarcoma viability, CellTiter-Glo ATP luminescence, 48 h;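 also: NT is the 2HG producing partner of a matched IDH1 knockdown line; potency is read from the fitted curve at half-maximal effect; 0% = DMSO-treated cells and -100% = media-only wells without cells; nearly all actives have a fitted effect of over 55% in size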
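Viability of the 2HG-overproducing fibrosarcoma line after 48 hours of compound exposure at 37 degrees C was determined by luminescence with CellTiter-Glo, and concentration-effect curves were then fitted and categorized.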
IL1B secr inh = inflammasome signaling inhibition, IL-1 beta readout; hit rate 4.7% among 360,000; THP-1 LPS/ATP IL-1B secretion, AlphaLISA, 16 h; stronger effect = lower value; activity change, % at 57.5 µM; in the data active = activity change below about -50%; inconclusive = mostly about -30% to -49%
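Secreted IL-1B measured by AlphaLISA bead assay after 16 h compound exposure of THP-1 cells; compounds (final up to 57.5 uM) added 1 h before LPS (250 ng/mL) and ATP (1.25 mM) stimulation; lower signal means less secretion.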
The depositor's hits bear a star; ? = inconclusive; · = not tested or not shown; [ ] = another dose, or the depositor's remark. Unless noted, calls follow the shape of the dose curve; as a rule, active = well fitted curve in the direction sought with a large enough effect; inconclusive = small, poorly fitted or top-dose-only effect, or another doubt; inactive = no such curve, though single readings can be large; an effect the other way counts as inactive or inconclusive. Unless noted, % is scaled to controls: 0 for no effect and ±100 for the full control effect.

SMILES	HT1080 IDH1KD tx	DT40 TDP1 no CPT	DT40 TDP1 CPT	12-LOX inh	HT1080-NT tox	IL1B secr inh
O=C1C=C(C#Cc2ccc(Oc3ccccc3)cc2)C[C@@H](c2ccc(F)cc2)C1	?	12µM*	16µM*	0%	?	-80*
O=C(NN=Cc1cccc2ccccc12)C(=O)NN=Cc1cccc2ccccc12	7%	15µM*	?	-11%	-2%	-20
COc1cc(NC(=O)Cn2cc(C#N)c3ccccc32)cc(OC)c1OC	·	·	·	29%	·	·
CCOC(=O)C1CCN(C(=O)CCc2c(C)nc3c(-c4ccc(F)cc4)c(C)nn3c2C)CC1	10%	?	8.2µM*	1%	-1%	9
CCOC(=O)C1CCN(C(=O)Cc2cccn2-c2ccc(F)cc2)CC1	·	·	·	13%	·	·
CC(Cc1cccnc1)NC(=O)c1cc(COc2ccc(F)cc2Cl)on1 (stereo unspecified)	-9%	23µM*	21µM*	9%	0%	-14
CCCCCc1c(-c2cccc(OC)c2)ncn1CCc1ccccc1OC	?	7.3µM*	8.2µM*	-66%	21µM*	-86*
CCOCCCNC(=O)c1c(-c2ccccc2)noc1C	3%	1%	-3%	-5%	7%	0
C=CCNC(=S)N/N=C/c1ccc(-c2ccc(OC)cc2)o1	?	4.6µM*	4.1µM*	40µM*	?	-3
Cc1ccncc1-c1c(C)nn2c1N(Cc1cccc(OC(F)(F)F)c1)CCC2	·	·	·	-24%[176 µM]	·	·
O=C(CC1CCOC2(CCN(S(=O)(=O)Cc3ccccc3)CC2)C1)N1CCOCC1 (stereo unspecified)	·	·	·	0%	·	·
CN1CCN(C(=O)c2cc3n(n2)CC(c2ccc(Br)cc2)OC3)CC1 (stereo unspecified)	·	·	·	5%	·	·
Cc1cccc(-c2nc3c(cnn3-c3ccccc3)c(=O)n2-c2ccc(Br)cc2)c1	·	18µM*	?	5%	·	·
CC(=O)Nc1ccc(C2=NN(c3ccccc3)C(c3ccccc3)C2)cc1 (stereo unspecified)	-24%	23µM*	?	-11%	-15%	35
O=C1Cc2cc(-c3csc(NC4CCCCC4)n3)cc3c2N1CCC3	·	·	·	11µM*	·	·
O=C(CN1C(=O)NC2(CCOCC2)C1=O)Nc1ccc2c(c1)CCC2	·	·	·	-9%	·	·
Cc1ccc(NC(=O)CSc2nnc(-c3ccc(Br)cc3)o2)c(C)c1	·	-53%	?	-16%	·	·
Cc1ccc(C(=O)N2C(=S)C(c3ccc(F)cc3)=NC23CCN(C)CC3)cc1	18µM*	4.6µM*	5.2µM*	?	?	-9
Fc1ccc(/C=N\Nc2cccc(F)c2)cc1	5%	-8%	-16%	14%	3%	-6
COC(=O)Nc1c(C)cccc1C(C)C	·	·	·	22%	·	·
O=[N+]([O-])c1cc2ncccc2c2ncccc12	-25%	4.6µM*	6.5µM*	-13%	?	?
Cc1sc(NC(=O)c2ccco2)c(CN2CCN(c3ccc(F)cc3)CC2)c1C	-13%	12µM*	21µM*	-25%	-2%	-3
COc1cc(/C=C/C(O)=C/C(=O)/C=C/c2ccc(O)cc2)ccc1O	?	?	18µM*	13µM*	?	-97*
COC(=O)c1sc(NC(=O)COc2cc(C)cc(C)c2)nc1C	·	·	·	-17%	·	·
COCCSc1ccccc1C(=O)Nc1ccc([N+](=O)[O-])cc1OC	-2%	23µM*	?	-27%	0%	-2
COc1ccc(C(CC(=O)N2CCC(OC)CC2)c2ccccc2)cc1 (stereo unspecified)	·	·	·	9%	·	·

Assay outcomes: PubChem BioAssay, National Center for Advancing Translational Sciences (NCATS)
